“And” between values parts separate entries of the source, which are not always exact repeats. Equal entries are not always repeated. Records with an inconclusive call do not appear. The source made the active and inactive calls. The calls were made as follows: active = hit-call score of the fitted dose curve at least 0.9, where 1 is the maximum; inconclusive = response in the unintended direction; inactive = score below 0.9.
biological target: Cellular tumor antigen p53 (Homo sapiens) (UniProt P04637); assay: TOX21_p53_BLA_p5_ratio: Tox21 HCT-116 p53 Agonism Beta-lactamase Assay, Ratio, Phase 5 (AID 2283599)
Sequence (P04637 whole entry, looked up): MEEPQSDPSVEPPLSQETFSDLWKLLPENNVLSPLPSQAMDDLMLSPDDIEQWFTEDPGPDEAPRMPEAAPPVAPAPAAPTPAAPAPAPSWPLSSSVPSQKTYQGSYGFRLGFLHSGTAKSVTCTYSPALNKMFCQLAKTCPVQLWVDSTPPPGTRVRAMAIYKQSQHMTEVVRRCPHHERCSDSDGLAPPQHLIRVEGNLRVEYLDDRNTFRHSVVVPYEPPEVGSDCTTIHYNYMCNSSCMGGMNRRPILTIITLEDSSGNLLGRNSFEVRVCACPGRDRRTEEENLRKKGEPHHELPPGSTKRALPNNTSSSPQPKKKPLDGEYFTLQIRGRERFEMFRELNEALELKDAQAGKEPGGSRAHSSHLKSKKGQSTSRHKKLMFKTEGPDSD
Summary of the method: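 HCT-116 cells carrying a p53-inducible beta-lactamase reporter were seeded at 4000 cells/well and dosed after 5 h with compound in DMSO (217-fold dilution). After 16 h at 37C, CCF4-AM substrate was added for 2 h, and the 460/530 nm emission ratio was scored as gain-of-signal versus DMSO.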

Row | Structure (SMILES) | outcome | AC50
1 | c1ccc2c(c1)Oc1ccccc1O2 | inactive | 
2 | CC(C)C(C)(N)C#N (stereo not given) | inactive | 
3 | OC[P+](CO)(CO)CO | inactive | 
4 | CCC[CH2][Sn]([Cl])([Cl])[CH2]CCC |  | 15 µM (active) and 20.4 µM (active)
5 | O=C=Nc1ccc(Cl)cc1 | inactive | 
6 | CCCCOC(=O)COC(=O)c1ccccc1C(=O)OCCCC | inactive | 
7 | OCCCCO | inactive | 
8 | CC(c1ccc(O)cc1)c1ccc(O)cc1 | inactive | 
9 | CC(C)(c1ccccc1)c1cc(-n2nc3ccccc3n2)c(O)c(C(C)(C)c2ccccc2)c1 | inactive | 
10 | CCCCC(CC)C(=O)Cl (stereo not given) | inactive | 
11 | O=C(Cc1ccccc1)OCCc1ccccc1 | inactive | 
12 | c1ccc(-c2cccc(-c3ccccc3)c2)cc1 | inactive | 
13 | Nc1ccc(Br)cc1 | inactive | 
14 | C=C(C)C(=O)OCC(CC)CCCC (stereo not given) | inactive | 
15 | O=[N+]([O-])c1cc([As](=O)(O)O)ccc1O | inactive | 
16 | Cc1cccc(N=Nc2ccc(N(C)C)cc2)c1 | inactive | 
17 | O=C(NC(=O)c1c(F)cccc1F)Nc1cc(Cl)c(F)c(Cl)c1F | inactive | 
18 | CC(C=O)Cc1ccc2c(c1)OCO2 (stereo not given) | inactive | 

system: not listed separately; assay: TOX21_p53_BLA_p5_viability: Viability Assessment in the Tox21 HCT-116 p53 Agonism Beta-lactamase Assay, Phase 5 (AID 2283600)
Summary of the method: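 Viability came from CellTiter-Glo ATP luminescence, read after 30 min at room temperature. Before this, HCT-116 p53-bla cells (4000/well) had 16 hours of compound exposure at 37C, with DMSO stocks diluted 217-fold on transfer.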

Row | Structure (SMILES) | outcome
19 | CC(C)=CC1C(C(=O)OCc2cccc(Oc3ccccc3)c2)C1(C)C (stereo not given) | inactive
20 | CCCCOC(=O)COC(=O)c1ccccc1C(=O)OCCCC | inactive
21 | CC(c1ccc(O)cc1)c1ccc(O)cc1 | inactive
22 | CCCCC(CC)C(=O)Cl (stereo not given) | inactive
23 | C=C(C)C(=O)OCC(CC)CCCC (stereo not given) | inactive
24 | O=[N+]([O-])c1cc([As](=O)(O)O)ccc1O | inactive
25 | CC(C=O)Cc1ccc2c(c1)OCO2 (stereo not given) | inactive

biological target: Cellular tumor antigen p53 (Homo sapiens) (UniProt P04637); assay: TOX21_p53_BLA_p4_ratio: Tox21 HCT-116 p53 Agonism Beta-lactamase Assay, Ratio, Phase 4 (AID 2283601)
Summary of the method: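 HCT116 cells carrying an inducible beta-lactamase reporter were plated at 4000 cells/well, rested 5 h, then exposed to compounds in DMSO (217-fold dilution) for 16 h at 37C. CCF4-AM substrate was loaded 2 h at room temperature; 460/530 nm emission ratio scored gain-of-signal versus DMSO.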

Row | Structure (SMILES) | outcome | AC50
26 | Nc1nc(N)nc(Cl)n1 | inactive | 
27 | CC(C)C(C)(N)C#N (stereo not given) | inactive | 
28 | OC[P+](CO)(CO)CO | inactive | 
29 | CC(C)=CC1C(C(=O)OCc2cccc(Oc3ccccc3)c2)C1(C)C (stereo not given) | inactive | 
30 | C#CCO | inactive | 
31 | O=NN1CCCCCC1 | inactive | 
32 | CCC[CH2][Sn]([Cl])([Cl])[CH2]CCC |  | 3.21 µM (active) and 13.9 µM (active)
33 | O=C=Nc1ccc(Cl)cc1 | inactive | 
34 | CCCCOC(=O)COC(=O)c1ccccc1C(=O)OCCCC | inactive | 
35 | OCCCCO | inactive | 
36 | CC(c1ccc(O)cc1)c1ccc(O)cc1 | inactive | 
37 | CC(C)(c1ccccc1)c1cc(-n2nc3ccccc3n2)c(O)c(C(C)(C)c2ccccc2)c1 | inactive | 
38 | CCCCC(CC)C(=O)Cl (stereo not given) | inactive | 
39 | c1ccc(-c2cccc(-c3ccccc3)c2)cc1 | inactive | 
40 | Nc1ccc(Br)cc1 | inactive | 
41 | C=C(C)C(=O)OCC(CC)CCCC (stereo not given) | inactive | 
42 | O=[N+]([O-])c1cc([As](=O)(O)O)ccc1O | inactive | 
43 | Cc1cccc(N=Nc2ccc(N(C)C)cc2)c1 | inactive | 
44 | O=C(NC(=O)c1c(F)cccc1F)Nc1cc(Cl)c(F)c(Cl)c1F | inactive | 
45 | CC(C=O)Cc1ccc2c(c1)OCO2 (stereo not given) | inactive | 

Source: PubChem BioAssay (EPA / NIEHS)
